# Assay results published in the supplement of paper PMC6522484.
# ± gives the standard deviation of the averaged measurements.
# How the values were obtained:
# [1] = test system: DLD1; assay: cell viability (CellTiter-Glo) relative to plate median (fraction of plate median); higher = more viable cells; details: 5 µM; treatment time 24 h; reporter: 7TFP
# Summary of the method: (§1)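 Library compounds, at a final 5 µM, stayed on reporter cells for 24 h. The cells were colorectal cancer lines stably transduced with lentiviral TCF/Wnt firefly luciferase reporters, seeded in 384-well plates 24 h before dosing. Firefly luciferase or CellTiterGlo luminescence from parallel plates was normalised to the plate median in webcellHTS2 (additive, no log transformation), and two independent replicates were averaged.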
# [2] = test system: HCT116; assay: as above; details: 5 µM; treatment time 24 h; reporter: TCF4/Wnt
# Summary of the method: as §1
# [3] = test system: SW480; assay: as above; details: 5 µM; treatment time 24 h; reporter: 7TFP
# Summary of the method: as §1
# [4] = test system: DLD1; assay: TCF/Wnt firefly luciferase reporter signal relative to plate median (fraction of plate median); higher = higher Wnt reporter signal; details: 5 µM; treatment time 24 h; reporter: 7TFP
# Summary of the method: as §1
# [5] = test system: SW480; assay: as above; details: 5 µM; treatment time 24 h; reporter: 7TFP
# Summary of the method: as §1
Structure (SMILES),cell viability [1],cell viability [2],cell viability [3],TCF/Wnt firefly luciferase reporter signal [4],TCF/Wnt firefly luciferase reporter signal [5]
C[C@@H]1CC[C@@]2(OC1)O[C@H]1[C@@H](O)[C@H]3[C@@H]4CC[C@H]5C[C@@H](O[C@@H]6O[C@H](CO)[C@H](O[C@@H]7O[C@H](CO)[C@@H](O)[C@H](O[C@@H]8OC[C@@H](O)[C@H](O)[C@H]8O)[C@H]7O[C@@H]7O[C@H](CO)[C@H](O)[C@H](O[C@@H]8O[C@H](CO)[C@@H](O)[C@H](O)[C@H]8O)[C@H]7O)[C@H](O)[C@H]6O)[C@H](O)C[C@]5(C)[C@H]4CC[C@]3(C)[C@H]1[C@@H]2C,1.02 ± 0.11,1.065 ± 0.0071,1.035 ± 0.0071,0.986 ± 0.09,1.095 ± 0.0071
C/C=C/[C@H]1O[C@@](O)([C@@H](C)[C@H](O)[C@H](C)[C@H]2OC(=O)/C(OC)=C/C(C)=C/[C@@H](C)[C@@H](O)[C@@H](CC)[C@@H](O)[C@H](C)C/C(C)=C/C=C/[C@@H]2OC)C[C@@H](O[C@H]2C[C@@H](O)[C@H](OC(N)=O)[C@@H](C)O2)[C@@H]1C [Concanamycin A],0.886 ± 0.095,0.998 ± 0.059,1.04 ± 0.035,0.806 ± 0.2,0.9 ± 0.12
C=CCc1ccc(OC)cc1,1.06 ± 0.092,1 ± 0.025,1.03 ± 0.035,1.2 ± 0.11,1.025 ± 0.0071
COc1cc([C@@H]2c3cc4c(cc3[C@H](O)[C@H]3COC(=O)[C@@H]23)OCO4)cc(OC)c1OC,1.04 ± 0.1,0.774 ± 0.025,1.22 ± 0.11,0.819 ± 0.052,0.887 ± 0.057
CC(=O)O[C@H]1C[C@@H]2CC[C@@H]3[C@H](CC[C@@]4(C)[C@H]3C[C@H]([N+]3(C)CCCCC3)[C@@H]4OC(C)=O)[C@@]2(C)C[C@@H]1[N+]1(C)CCCCC1,0.9865 ± 0.0064,1.03 ± 0.062,0.963 ± 0.011,1.01 ± 0.093,0.9685 ± 0.0078
COc1cc([C@@H]2c3cc4c(cc3[C@H](OC(C)=O)[C@H]3COC(=O)[C@@H]23)OCO4)cc(OC)c1OC,0.903 ± 0.098,0.904 ± 0.027,1.02 ± 0.028,0.693 ± 0.014,0.867 ± 0.092
COc1cc(O)c2c(=O)oc3cc(O)cc(C)c3c2c1 [Alternariol-9-methylether],0.979 ± 0.044,1.03 ± 0.073,1.01 ± 0.042,0.946 ± 0.1,1.06 ± 0.064
O=C([O-])Cc1ccccc1.[Na+],0.97 ± 0.0057,0.906 ± 0.1,0.971 ± 0.021,0.923 ± 0.04,0.896 ± 0.0042
CCN1C[C@]2(COC)[C@H](O)C[C@H](OC)[C@@]34[C@@H]5C[C@@]6(O)[C@H](OC(=O)c7ccccc7)[C@@H]5[C@@](OC(C)=O)([C@@H]([C@H](OC)[C@H]23)[C@@H]14)[C@@H](O)[C@@H]6OC,0.943 ± 0.066,1.04 ± 0.05,1.02 ± 0.06,0.931 ± 0.057,0.955 ± 0.19
N#C/C(=C\c1ccc(O)cc1)C(=O)O [alpha-CYANO-4-HYDROXYCINNAMIC ACID],1.01 ± 0.014,1.04 ± 0.058,0.9385 ± 0.0078,0.996 ± 0.034,0.913 ± 0.033
CC(C)=CCC[C@]1(C)C=Cc2c(O)c3c(c(CC=C(C)C)c2O1)O[C@]12C(=C[C@@H]4C[C@H]1C(C)(C)O[C@@]2(C/C=C(/C)C(=O)O)C4=O)C3=O,0.965 ± 0.12,0.993 ± 0.053,1.09 ± 0.14,1.05 ± 0.095,1.09 ± 0.028
C=CCN1CC[C@]23c4c5ccc(O)c4O[C@H]2C(=O)CC[C@@]3(O)[C@H]1C5,1.04 ± 0.05,0.936 ± 0.011,1.08 ± 0.014,0.959 ± 0.011,0.918 ± 0.019
CC(=O)O[C@H]1C[C@H](O[C@H]2[C@@H](O)C[C@H](O[C@H]3[C@@H](O)C[C@H](O[C@H]4CC[C@@]5(C)[C@H](CC[C@@H]6[C@@H]5C[C@@H](O)[C@]5(C)[C@@H](C7=CC(=O)OC7)CC[C@]65O)C4)O[C@@H]3C)O[C@@H]2C)O[C@H](C)[C@H]1O[C@@H]1O[C@H](CO)[C@@H](O)[C@H](O)[C@H]1O,0.65 ± 0.044,0.636 ± 0.0042,0.851 ± 0.078,0.264 ± 0.13,0.584 ± 0.057
CCC(C)C(=O)OC1CC2(C)C(c3ccoc3)OC(=O)CC23OC2(C)OC34C(OC(=O)C(C)C)C3(O)C(OC(=O)C5(C)OC5C)C5(C)CC3(O)C(C)(C5CC(=O)OC)C14O2 (stereo not given),1.09 ± 0.071,1.12 ± 0.11,1.08 ± 0.014,1.045 ± 0.0071,1.13 ± 0.014
CNC(=O)ON=C(C)SC,1.01 ± 0.021,0.928 ± 0.1,0.985 ± 0.035,0.98 ± 0.029,0.933 ± 0.058
O=C1C=C2C(=CCOC2O)O1 (stereo not given),0.883 ± 0.19,0.606 ± 0.2,0.9575 ± 0.0064,0.993 ± 0.18,0.499 ± 0.025
CC1(C)C(=O)C=C[C@@]2(C)C1=C(O)C(=O)[C@]1(C)[C@@H]2CC[C@@]2(C)[C@H](c3ccoc3)C[C@H]3O[C@]321,0.925 ± 0.029,1.13 ± 0.057,0.91 ± 0.034,0.986 ± 0.062,1.02 ± 0.055
CC(=O)OC1CCC23C(=O)OC45CCC(C6=CC(=O)OC6)C4(C)CCC2C5CCC3(O)C1 (stereo not given),0.688 ± 0.011,0.397 ± 0.066,0.7175 ± 0.0021,0.202 ± 0.05,0.389 ± 0.011
COc1ccc(/C=C/c2cc(O)cc(O)c2)cc1,1.05 ± 0.057,1.01 ± 0.021,0.982 ± 0.018,1.25 ± 0.33,1.21 ± 0.099
O=c1[nH]c2ccccc2n1CCCN1CCC(n2c(=O)[nH]c3cc(Cl)ccc32)CC1 [Domperidone],0.898 ± 0.1,0.83 ± 0.042,0.94 ± 0.063,0.997 ± 0.09,0.814 ± 0.071
CC(C)C[C@H]1C(=O)N2CCC[C@H]2[C@]2(O)O[C@](NC(=O)[C@@H]3C=C4c5cccc6[nH]c(Br)c(c56)C[C@H]4N(C)C3)(C(C)C)C(=O)N12,1.05 ± 0.014,0.974 ± 0.08,1.07 ± 0.014,0.985 ± 0.021,0.931 ± 0.052
CCNc1nc(Cl)nc(NCC)n1,0.955 ± 0.028,1.065 ± 0.0071,1.02 ± 0.03,0.9375 ± 0.005,0.886 ± 0.034
OC[C@@H]1CCCN2CCCC[C@H]12,1.04 ± 0.014,1 ± 0.053,0.995 ± 0.036,0.898 ± 0.14,0.964 ± 0.065
CN1C[C@H](CNC(=O)OCc2ccccc2)C[C@@H]2c3cccc4c3c(cn4C)C[C@H]21,1.03 ± 0.049,1.03 ± 0.069,1.09 ± 0.057,0.986 ± 0.049,1.01 ± 0.052
CCC12C=CCN3CC[C@@]4(c5ccc(OC)cc5N(C)[C@H]4[C@@](O)(C(=O)OC)[C@@H]1OC(C)=O)[C@@H]32 (stereo not given in full),0.975 ± 0.035,0.953 ± 0.025,0.9915 ± 0.0021,0.857 ± 0.042,0.821 ± 0.021
CC1NC(=O)C(NC(=O)c2cnc3ccccc3n2)COC(=O)C(C(C)C)N(C)C(=O)C2CSSCC(C(=O)N(C)C(C(C)C)C(=O)OCC(NC(=O)c3cnc4ccccc4n3)C(=O)NC(C)C(=O)N2C)N(C)C1=O (stereo not given) [Triostin A],0.968 ± 0.028,0.984 ± 0.08,0.992 ± 0.054,0.941 ± 0.073,0.871 ± 0.037
